# “And” between values parts separate entries of the source, which are not always exact repeats. Identical values can stand only once. Like-named read-outs stand apart in the source and are kept apart here.
# Tests used:
# [1] = tested on: T1, RSK2(Kin.Dom.1-N-terminal); settings: concentration: 1 μM, replicates: in singlicate, n = 1
# T1 construct: gene RPS6KA3
# [2] = tested on: T2, RSK2(Kin.Dom.2-C-terminal); settings: concentration: 1 μM, replicates: in singlicate, n = 1
# T2 construct: gene RPS6KA3
# [3] = tested on: T3, RSK3(Kin.Dom.1-N-terminal); settings: concentration: 1 μM, replicates: in singlicate, n = 1
# T3 construct: gene RPS6KA2
# [4] = tested on: T4, RSK3(Kin.Dom.2-C-terminal); settings: concentration: 1 μM, replicates: in singlicate, n = 1
# T4 construct: gene RPS6KA2
# [5] = tested on: T5, RSK4(Kin.Dom.1-N-terminal); settings: concentration: 1 μM, replicates: in singlicate, n = 1
# T5 construct: gene RPS6KA6
# [6] = tested on: T6, RSK4(Kin.Dom.2-C-terminal); settings: concentration: 1 μM, replicates: in singlicate, n = 1
# T6 construct: gene RPS6KA6
# S6K1 = settings: concentration: 1 μM, replicates: in singlicate, n = 1
# SBK1 = settings: concentration: 1 μM, replicates: in singlicate, n = 1
# SGK2 = settings: concentration: 1 μM, replicates: in singlicate; n = 1
# SGK3 = settings: concentration: 1 μM, replicates: in singlicate, n = 1
# SGK = settings: concentration: 1 μM, replicates: in singlicate, n = 1
# SIK2 = settings: concentration: 1 μM, replicates: in singlicate, n = 1
# SIK = settings: concentration: 1 μM, replicates: in singlicate, n = 1
# SLK = settings: concentration: 1 μM, replicates: in singlicate, n = 1
# SNARK = tested on: T7, SNARK; settings: concentration: 1 μM, replicates: in singlicate, n = 1
# T7 construct: gene NUAK2
# SNRK = settings: concentration: 1 μM, replicates: in singlicate, n = 1
# SRC = settings: concentration: 1 μM, replicates: in singlicate, n = 1
# SRMS = settings: concentration: 1 μM, replicates: in singlicate, n = 1
# SRPK1 = settings: concentration: 1 μM, replicates: in singlicate, n = 1
# SRPK2 = settings: concentration: 1 μM, replicates: in singlicate, n = 1
# 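Also: KINOMEscan kinase panel screen.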
compound,measurement,setting,value
Cc1nnc(-c2ccc3occ(-c4ccc(C(C)O)cc4)c3c2)o1 (stereo not drawn),%Inh,[1],3%
same,%Inh,[2],0%
same,%Inh,[3],0%
same,%Inh,[4],3%
same,%Inh,[5],19%
same,%Inh,[6],7%
same,%Inh,S6K1,0%
same,%Inh,SBK1,0%
same,%Inh,SGK2,0%
same,%Inh,SGK3,0%
same,%Inh,SGK,1%
same,%Inh,SIK2,18%
same,%Inh,SIK,10%
same,%Inh,SLK,14%
same,%Inh,SNARK,2%
same,%Inh,SNRK,9%
same,%Inh,SRC,18%
same,%Inh,SRMS,2%
same,%Inh,SRPK1,0%
same,%Inh,SRPK2,2%
Cn1ccc2ncnc(Oc3ccc(NC(=O)Nc4ccncc4)c(Cl)c3)c21,%Inh,[1],0%
same,%Inh,[2],0%
same,%Inh,[3],0%
same,%Inh,[4],0%
same,%Inh,[5],0%
same,%Inh,[6],0%
same,%Inh,S6K1,0%
same,%Inh,SBK1,0%
same,%Inh,SGK2,2%
same,%Inh,SGK3,0%
same,%Inh,SGK,0%
same,%Inh,SIK2,0%
same,%Inh,SIK,0%
same,%Inh,SLK,0%
same,%Inh,SNARK,0%
same,%Inh,SNRK,0%
same,%Inh,SRC,13%
same,%Inh,SRMS,0%
same,%Inh,SRPK1,0%
same,%Inh,SRPK2,0%
NS(=O)(=O)CCc1cccc(Nc2nccc(-c3c(-c4cccc(NC(=O)c5c(F)cccc5F)c4)nn4ccccc34)n2)c1 [GSK336735],%Inh,[1],15%
same,%Inh,[2],0%
same,%Inh,[3],45%
same,%Inh,[4],0%
same,%Inh,[5],0%
same,%Inh,[6],2%
same,%Inh,S6K1,20%
same,%Inh,SBK1,27%
same,%Inh,SGK2,0%
same,%Inh,SGK3,3%
same,%Inh,SGK,0%
same,%Inh,SIK2,37%
same,%Inh,SIK,94.7%
same,%Inh,SLK,97.7%
same,%Inh,SNARK,86%
same,%Inh,SNRK,0%
same,%Inh,SRC,97.8%
same,%Inh,SRMS,98.8%
same,%Inh,SRPK1,62%
same,%Inh,SRPK2,0%
O=c1cc(N2CCOCC2)nc2n(Cc3cccc4ccccc34)ccn12 [GSK2333389],%Inh,[1],0%
same,%Inh,[2],0%
same,%Inh,[3],2%
same,%Inh,[4],0%
same,%Inh,[5],0%
same,%Inh,[6],8%
same,%Inh,S6K1,0%
same,%Inh,SBK1,14%
same,%Inh,SGK2,0%
same,%Inh,SGK3,0%
same,%Inh,SGK,0%
same,%Inh,SIK2,0%
same,%Inh,SIK,0%
same,%Inh,SLK,0%
same,%Inh,SNARK,0%
same,%Inh,SNRK,0%
same,%Inh,SRC,0%
same,%Inh,SRMS,0%
same,%Inh,SRPK1,29%
same,%Inh,SRPK2,0%
COc1cc2c(cc1OCCN1CCN(C)CC1)ncc1c3ccc(C#N)cc3[nH]c21,%Inh,[1],61%
same,%Inh,[2],42%
same,%Inh,[3],33%
same,%Inh,[4],47%
same,%Inh,[5],67%
same,%Inh,[6],44%
same,%Inh,S6K1,53%
same,%Inh,SBK1,72%
same,%Inh,SGK2,43%
same,%Inh,SGK3,19%
same,%Inh,SGK,78%
same,%Inh,SIK2,88%
same,%Inh,SIK,17%
same,%Inh,SLK,34%
same,%Inh,SNARK,97.1%
same,%Inh,SNRK,27%
same,%Inh,SRC,0%
same,%Inh,SRMS,0%
same,%Inh,SRPK1,7%
same,%Inh,SRPK2,0%
COc1ccc(S(=O)(=O)NC2CCN(c3cc(C)nc(Nc4cccc(C#N)c4)n3)CC2)cc1.O=C(O)C(F)(F)F [GSK1653539],%Inh,[1],0%
same,%Inh,[2],0%
same,%Inh,[3],1%
same,%Inh,[4],0%
same,%Inh,[5],0%
same,%Inh,[6],21%
same,%Inh,S6K1,0%
same,%Inh,SBK1,0%
same,%Inh,SGK2,0%
same,%Inh,SGK3,4%
same,%Inh,SGK,0%
same,%Inh,SIK2,0%
same,%Inh,SIK,0%
same,%Inh,SLK,8%
same,%Inh,SNARK,0%
same,%Inh,SNRK,0%
same,%Inh,SRC,0%
same,%Inh,SRMS,0%
same,%Inh,SRPK1,0%
same,%Inh,SRPK2,0%
O=C1Cc2cc(Nc3nc(NCc4cccc(S(=O)(=O)C(F)(F)F)c4)ncc3C(F)(F)F)ccc2N1,%Inh,[1],37%
same,%Inh,[2],15%
same,%Inh,[3],8%
same,%Inh,[4],0%
same,%Inh,[5],35%
same,%Inh,[6],0%
same,%Inh,S6K1,0%
same,%Inh,SBK1,0%
same,%Inh,SGK2,2%
same,%Inh,SGK3,33%
same,%Inh,SGK,10%
same,%Inh,SIK2,0%
same,%Inh,SIK,6%
same,%Inh,SLK,0%
same,%Inh,SNARK,0%
same,%Inh,SNRK,0%
same,%Inh,SRC,0%
same,%Inh,SRMS,0%
same,%Inh,SRPK1,0%
same,%Inh,SRPK2,6%
O=C(Nc1cccc(-c2nn3ncccc3c2-c2ccnc(Nc3cccc(C(F)(F)F)c3)n2)c1)c1c(F)cccc1F [GSK299495],%Inh,[1],22%
same,%Inh,[2],0%
same,%Inh,[3],31%
same,%Inh,[4],5%
same,%Inh,[5],0%
same,%Inh,[6],0%
same,%Inh,S6K1,0%
same,%Inh,SBK1,11%
same,%Inh,SGK2,2%
same,%Inh,SGK3,0%
same,%Inh,SGK,1%
same,%Inh,SIK2,0%
same,%Inh,SIK,0%
same,%Inh,SLK,81%
same,%Inh,SNARK,0%
same,%Inh,SNRK,0%
same,%Inh,SRC,56%
same,%Inh,SRMS,21%
same,%Inh,SRPK1,0%
same,%Inh,SRPK2,16%
Cc1nnc(-c2ccc(C)c(-c3ccc(C(=O)Nc4ccc(NS(C)(=O)=O)cc4)cc3)c2)o1 [GW702865],%Inh,[1],0%
same,%Inh,[2],0%
same,%Inh,[3],0%
same,%Inh,[4],0%
same,%Inh,[5],0%
same,%Inh,[6],0%
same,%Inh,S6K1,0%
same,%Inh,SBK1,0%
same,%Inh,SGK2,0%
same,%Inh,SGK3,4%
same,%Inh,SGK,2%
same,%Inh,SIK2,0%
same,%Inh,SIK,0%
same,%Inh,SLK,0%
same,%Inh,SNARK,1%
same,%Inh,SNRK,0%
same,%Inh,SRC,0%
same,%Inh,SRMS,2%
same,%Inh,SRPK1,23%
same,%Inh,SRPK2,34%
NS(=O)(=O)c1cccc(-c2ccc3nccc(-c4cccc(S(N)(=O)=O)c4)c3c2)c1 [GW867253],%Inh,[1],31%
same,%Inh,[2],56%
same,%Inh,[3],0%
same,%Inh,[4],11%
same,%Inh,[5],12%
same,%Inh,[6],30%
same,%Inh,S6K1,16%
same,%Inh,SBK1,0%
same,%Inh,SGK2,0%
same,%Inh,SGK3,0%
same,%Inh,SGK,9%
same,%Inh,SIK2,1%
same,%Inh,SIK,0%
same,%Inh,SLK,0%
same,%Inh,SNARK,0%
same,%Inh,SNRK,0%
same,%Inh,SRC,0%
same,%Inh,SRMS,27%
same,%Inh,SRPK1,0%
same,%Inh,SRPK2,0%
COc1ccc(CNC(=O)NC2CCN(c3ccnc(Nc4ccc(OC)cc4)n3)C2)cc1 (stereo not drawn) [GSK1379727],%Inh,[1],7%
same,%Inh,[2],0%
same,%Inh,[3],0%
same,%Inh,[4],0%
same,%Inh,[5],0%
same,%Inh,[6],21%
same,%Inh,S6K1,2%
same,%Inh,SBK1,3%
same,%Inh,SGK2,0%
same,%Inh,SGK3,0%
same,%Inh,SGK,25%
same,%Inh,SIK2,0%
same,%Inh,SIK,1%
same,%Inh,SLK,0%
same,%Inh,SNARK,0%
same,%Inh,SNRK,0%
same,%Inh,SRC,0%
same,%Inh,SRMS,5%
same,%Inh,SRPK1,43%
same,%Inh,SRPK2,35%
O=C(Nc1n[nH]c2cc(-c3cccc(F)c3)ccc12)C1CC1 [SB-735464],%Inh,[1],0%
same,%Inh,[2],15%
same,%Inh,[3],2%
same,%Inh,[4],0%
same,%Inh,[5],9%
same,%Inh,[6],17%
same,%Inh,S6K1,49%
same,%Inh,SBK1,21%
same,%Inh,SGK2,0%
same,%Inh,SGK3,13%
same,%Inh,SGK,13%
same,%Inh,SIK2,0%
same,%Inh,SIK,0%
same,%Inh,SLK,11%
same,%Inh,SNARK,0%
same,%Inh,SNRK,0%
same,%Inh,SRC,0%
same,%Inh,SRMS,18%
same,%Inh,SRPK1,36%
same,%Inh,SRPK2,4%
O=C(NCCNc1ccnc(Nc2ccc(F)cc2)n1)c1cc2ccccc2s1 [GSK1379874],%Inh,[1],0%
same,%Inh,[2],0%
same,%Inh,[3],0%
same,%Inh,[4],0%
same,%Inh,[5],0%
same,%Inh,[6],1%
same,%Inh,S6K1,0%
same,%Inh,SBK1,0%
same,%Inh,SGK2,0%
same,%Inh,SGK3,0%
same,%Inh,SGK,0%
same,%Inh,SIK2,0%
same,%Inh,SIK,0%
same,%Inh,SLK,17%
same,%Inh,SNARK,0%
same,%Inh,SNRK,0%
same,%Inh,SRC,0%
same,%Inh,SRMS,0%
same,%Inh,SRPK1,3%
same,%Inh,SRPK2,19%
Fc1ccc(-c2nn3c(OCC(F)(F)F)cccc3c2-c2ccncc2)cc1 [GW514784],%Inh,[1],0%
same,%Inh,[2],0%
same,%Inh,[3],3%
same,%Inh,[4],8%
same,%Inh,[5],0%
same,%Inh,[6],89%
same,%Inh,S6K1,0%
same,%Inh,SBK1,2%
same,%Inh,SGK2,9%
same,%Inh,SGK3,0%
same,%Inh,SGK,15%
same,%Inh,SIK2,0%
same,%Inh,SIK,0%
same,%Inh,SLK,0%
same,%Inh,SNARK,0%
same,%Inh,SNRK,0%
same,%Inh,SRC,0%
same,%Inh,SRMS,0%
same,%Inh,SRPK1,29%
same,%Inh,SRPK2,0%
Cl.Cl.Cl.Fc1ccc(-c2ncn(C3CCNCC3)c2-c2ccnc(Nc3ccccc3)n2)cc1 [SB-238039],%Inh,[1]; 1 µM,41% and 35%
same,%Inh,[2]; 1 µM,16% and 0%
same,%Inh,[3]; 1 µM,0% and 15%
same,%Inh,[4]; 1 µM,18% and 32%
same,%Inh,[5]; 1 µM,19% and 0%
same,%Inh,[6]; 1 µM,88% and 80%
same,%Inh,S6K1; 1 µM,5% and 0%
same,%Inh,SBK1; 1 µM,36% and 0%
same,%Inh,SGK2,2%
same,%Inh,SGK3; 1 µM,8% and 12%
same,%Inh,SGK; 1 µM,41% and 0%
same,%Inh,SIK2; 1 µM,65% and 46%
same,%Inh,SIK; 1 µM,1% and 4%
same,%Inh,SLK; 1 µM,28% and 0%
same,%Inh,SNARK; 1 µM,9% and 0%
same,%Inh,SNRK; 1 µM,0% and 10%
same,%Inh,SRC; 1 µM,0% and 4%
same,%Inh,SRMS; 1 µM,29% and 0%
same,%Inh,SRPK1; 1 µM,7% and 0%
same,%Inh,SRPK2; 1 µM,7% and 0%

# — paper PMC5540273 (PLoS ONE, 2017)
